Over roughly 35,000 sequences, “fluorescence intensity (a.u.)” has its median near 10,000; the highest 2% begin near 52,000. Shown is part of a subset that was picked to be rich in the highest values.
Target: T1, OsWOX13 (Oryza sativa, UniProt Q5QMM3 1-267)
T1 sequence: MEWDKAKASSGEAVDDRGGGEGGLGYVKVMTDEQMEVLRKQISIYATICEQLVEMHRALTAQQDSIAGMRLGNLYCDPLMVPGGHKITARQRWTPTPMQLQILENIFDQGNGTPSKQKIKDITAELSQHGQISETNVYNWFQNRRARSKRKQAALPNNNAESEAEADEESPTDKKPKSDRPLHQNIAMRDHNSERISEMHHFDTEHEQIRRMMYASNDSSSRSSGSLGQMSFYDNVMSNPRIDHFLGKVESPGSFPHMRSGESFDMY
Test: protein-binding microarray (RPBM); PBS, 2% BSA, 51.3 ng/ul salmon testes DNA, 50 uM zinc acetate, 200 nM TF, 25 C, 1 h; high values mean tight binding
Conditions: protein: recombinant; tags: N-terminal polyhistidine and DsRed monomer fusion (pET32a); label: CyDye5-dUTP incorporated in the synthesized complementary strand; 3' TTTTT single-stranded linker to array surface; dsDNA, one strand shown
Outline: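 The binding signal for each feature is its fluorescence intensity in arbitrary units. An Axon 4000B scanner was used to read a custom Agilent array that had been made double-stranded with Cy5-dUTP primer extension, blocked with 2% BSA, incubated at 25 °C for 1 h with 200 nM protein in PBS, 2% BSA, salmon testes DNA and 50 µM zinc acetate, and washed. The protein was an N-terminal polyhistidine–DsRed transcription factor fusion from E. coli BL21-CodonPlus, purified on Ni–NTA.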

**Q.** With “TATAATTTAAATTCAAATTTGAATCGGGTATGTAAACTTTCGGAGTCACCTAGTGCAG” as the sequence, how does the binding signal read?
**A.** 15500 fluorescence intensity (a.u.)

**Q.** For “TCATGAAATTAATAGGATGCCACGTCGACTTGGTTGTTCCCGGAGTCACCTAGTGCAG”, which binding signal is on record?
**A.** 3510 fluorescence intensity (a.u.)

**Q.** With “ATAAATTTATAGGTAAAACTTTTATATAGATGTTCTTGGTCGGAGTCACCTAGTGCAG” as the sequence, how does the binding signal read?
**A.** 15300 fluorescence intensity (a.u.)

**Q.** How did the binding signal turn out when “TGAAATTGGAATGATGTGAAGGAAAAGTTGGAAGTTTGTGCGGAGTCACCTAGTGCAG” was run?
**A.** 20700 fluorescence intensity (a.u.)

**Q.** Which binding signal does the source give for “CTAATTACTATCCATCATGTTTCTGTGGACGCGCGGCTCACGGAGTCACCTAGTGCAG” here?
**A.** 9700 fluorescence intensity (a.u.)

**Q.** Which binding signal does the source give for “TCTCTATAATTAAACATTCCAATTTCGAAAATGTTGTTAGCGGAGTCACCTAGTGCAG” here?
**A.** 8580 fluorescence intensity (a.u.)

**Q.** For “AAGTTTCAAAATTTAAATTTTGACCGCATGCAGCTGATAACGGAGTCACCTAGTGCAG”, which binding signal is on record?
**A.** 4610 fluorescence intensity (a.u.)

**Q.** With “ACGTTATTAATTACTTAGTACTACTATGAGTTAACTATGGCGGAGTCACCTAGTGCAG” as the sequence, how does the binding signal read?
**A.** 18500 fluorescence intensity (a.u.)

**Q.** Which binding signal does the source give for “ATTTGATTGTATATTGTACTAGTGCTACTACTACGTGGAGCGGAGTCACCTAGTGCAG” here?
**A.** 60400 fluorescence intensity (a.u.)

**Q.** Which binding signal does the source give for “CACCATTGCATGATTGCATCTGCATCACTGCATGCCAACGCGGAGTCACCTAGTGCAG” here?
**A.** 5680 fluorescence intensity (a.u.)

**Q.** How did the binding signal turn out when “CTATTGATTTCTGCTGCTACTTTTCTATACTGTATTTTGTCGGAGTCACCTAGTGCAG” was run?
**A.** 15500 fluorescence intensity (a.u.)

**Q.** With “CAGTGTGATTGACTGTTGAGGCGGAGTCGGAGCTGCTTGTCGGAGTCACCTAGTGCAG” as the sequence, how does the binding signal read?
**A.** 50900 fluorescence intensity (a.u.)

**Q.** Which binding signal does the source give for “TTAGATTGGGACAGTACGTAGGAATTGGTTGATTTCCGGGCGGAGTCACCTAGTGCAG” here?
**A.** 16300 fluorescence intensity (a.u.)

**Q.** How did the binding signal turn out when “GTACAGTGTACTTGATTGAGTTGACAGTCATACTCTACTACGGAGTCACCTAGTGCAG” was run?
**A.** 18500 fluorescence intensity (a.u.)

**Q.** With “GCTTAATTGGTTAGTGGACTAGTATATAGTAGTACTGTATCGGAGTCACCTAGTGCAG” as the sequence, how does the binding signal read?
**A.** 46500 fluorescence intensity (a.u.)

**Q.** With “TGGGCCTGATTAACATGTGCTGTAGAATCGTACAACTGTGCGGAGTCACCTAGTGCAG” as the sequence, how does the binding signal read?
**A.** 7530 fluorescence intensity (a.u.)

**Q.** Which binding signal does the source give for “CCTGATTCTGATTGGCGCCAACGTACGTACTGTACATGCGCGGAGTCACCTAGTGCAG” here?
**A.** 56900 fluorescence intensity (a.u.)

**Q.** How did the binding signal turn out when “ACTTGTATATTTGTGGATTGATACATTACATATTGATCTACGGAGTCACCTAGTGCAG” was run?
**A.** 5160 fluorescence intensity (a.u.)

**Q.** With “TATTGATTGATTGGTTAGTACTACAGTACTGTAGGAGTGGCGGAGTCACCTAGTGCAG” as the sequence, how does the binding signal read?
**A.** 64700 fluorescence intensity (a.u.)

**Q.** “CATTGATTGACATTGTTGAGGCAGTACTGTTACAGTTGAGCGGAGTCACCTAGTGCAG” was tested. Which binding signal did it give?
**A.** 59400 fluorescence intensity (a.u.)

**Q.** Which binding signal does the source give for “AAAGGGTTAATTTGTCAAATTTTCGGGCTTTAGTGAAAAGCGGAGTCACCTAGTGCAG” here?
**A.** 12700 fluorescence intensity (a.u.)

**Q.** Which binding signal does the source give for “TCAAACTTACATAATTTACATGCCATGTTATCCAATATGCCGGAGTCACCTAGTGCAG” here?
**A.** 11100 fluorescence intensity (a.u.)

**Q.** How did the binding signal turn out when “GGAAAGACAGATTGAAGAAGCTGGGGTTCAAACCCAGGATCGGAGTCACCTAGTGCAG” was run?
**A.** 10300 fluorescence intensity (a.u.)

**Q.** For “ATGTCGACATACGTAATTAATGTACACTCAGAACATGTCGCGGAGTCACCTAGTGCAG”, which binding signal is on record?
**A.** 4870 fluorescence intensity (a.u.)

**Q.** For “TAAAACTATTTAATTACCAAACTATTCACGTGATGAGATGCGGAGTCACCTAGTGCAG”, which binding signal is on record?
**A.** 14900 fluorescence intensity (a.u.)

**Q.** “CTAATCTAATCATCGGATTAGGAAATAAGTAAGCAAACAACGGAGTCACCTAGTGCAG” was tested. Which binding signal did it give?
**A.** 6880 fluorescence intensity (a.u.)

**Q.** For “TCTATAAATTGAACATGTTTCAAACCAGGCTTGCAAGTTGCGGAGTCACCTAGTGCAG”, which binding signal is on record?
**A.** 15500 fluorescence intensity (a.u.)

**Q.** “AGTTTCCTAATCTATTATATGATAGTACTCGGTCGGAGCTCGGAGTCACCTAGTGCAG” was tested. Which binding signal did it give?
**A.** 3210 fluorescence intensity (a.u.)

**Q.** Which binding signal does the source give for “ATTTAACTGTATAAACAATTAATAACAAGAATTGTGTATACGGAGTCACCTAGTGCAG” here?
**A.** 16100 fluorescence intensity (a.u.)

**Q.** For “AGTAATTTACTTGCTAGCTTGCAACTATTTCTTAGTACATCGGAGTCACCTAGTGCAG”, which binding signal is on record?
**A.** 3460 fluorescence intensity (a.u.)

**Q.** How did the binding signal turn out when “CATCCTCATTAACGGCAGATTAATACTATTTAGTCCATCTCGGAGTCACCTAGTGCAG” was run?
**A.** 3220 fluorescence intensity (a.u.)

**Q.** For “AAACTGATTGACGGTTTTCTTTCTAAAACTGATTTTCAGGCGGAGTCACCTAGTGCAG”, which binding signal is on record?
**A.** 43200 fluorescence intensity (a.u.)

**Q.** With “AAGTTGATTACTTAAACTGATTGACAGGGAGGCGGTTGAACGGAGTCACCTAGTGCAG” as the sequence, how does the binding signal read?
**A.** 56600 fluorescence intensity (a.u.)

**Q.** With “AAATTTTGATTTTAAAACTTAATTGTAAAGTTGACTTTAACGGAGTCACCTAGTGCAG” as the sequence, how does the binding signal read?
**A.** 9040 fluorescence intensity (a.u.)

**Q.** With “TATATATATATATATATATATATACCCACGTGAGGACGTACGGAGTCACCTAGTGCAG” as the sequence, how does the binding signal read?
**A.** 31500 fluorescence intensity (a.u.)

**Q.** Which binding signal does the source give for “GTTGATTTAATTATGGTTAACCTCTCACAGTAATCCGGGTCGGAGTCACCTAGTGCAG” here?
**A.** 64800 fluorescence intensity (a.u.)

**Q.** For “TTTGTTATAATTGATATTTAATTAATCATATGGTAATTACCGGAGTCACCTAGTGCAG”, which binding signal is on record?
**A.** 27800 fluorescence intensity (a.u.)

**Q.** For “TGAAATGGTTAAATGATTTGGGTTGAAATATTATGAAAATCGGAGTCACCTAGTGCAG”, which binding signal is on record?
**A.** 3220 fluorescence intensity (a.u.)

**Q.** “GTGAAAATGATTGGTCTTTTGATTAACATATGCAGCTTATCGGAGTCACCTAGTGCAG” was tested. Which binding signal did it give?
**A.** 53300 fluorescence intensity (a.u.)

**Q.** “TTAGTGCTTAAATGATTAATCTATGGTCTAAATTATCTTTCGGAGTCACCTAGTGCAG” was tested. Which binding signal did it give?
**A.** 7610 fluorescence intensity (a.u.)

**Q.** “CACAATTTAATATGGTTATAATTGTAATCTCACATATCCTCGGAGTCACCTAGTGCAG” was tested. Which binding signal did it give?
**A.** 7610 fluorescence intensity (a.u.)

**Q.** Which binding signal does the source give for “ATAATTGATAATGAAGACCAAGGAAATGCTTCTTTGGTCCCGGAGTCACCTAGTGCAG” here?
**A.** 54300 fluorescence intensity (a.u.)

Reference: publication PMC7819943, “Rice protein-binding microarrays: a tool to detect cis-acting elements near promoter regions in rice”
